# Compound activity from PubChem BioAssay.
# CHT block – human CHT choline transport inhibition; CHT-expressing cells, membrane potential dye, choline response; active compounds read low; B-score at 10 µM; hit rate 0.86% among 310,000; AID 488975;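 active = B-score over 3 SD under the library average, and starting fluorescence ratio not unusually high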;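 note: choline stimulus applied at its EC90 after an EC20 pre-addition; B-score computed on integrated fluorescence ratio after choline addition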
# GPR7 antagonist – blocks human GPR7 receptor signaling. P48145. GPR7-expressing cells, fluorescence antagonist assay. inhibition, % at 4.4 µM. hit rate 1.1% among 290,000. AID 1861; in the data active = inhibition above about 16%, passing the limit was not always enough;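 note: cells stimulated with the agonist NPW; 0% = agonist with vehicle and 100% = vehicle without agonist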
# ANO1 block – inhibitors of mouse TMEM16A calcium-activated chloride channel; Q8BHY3; normalized B-score (activity score, 25-100; higher = stronger inhibition) at 10 µM; AID 588511; HEK293 TMEM16A/YFP iodide influx fluorescence, ionomycin; hit rate 1.2% among 310,000;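 active = ratio plate-corrected score three or more library SD toward inhibition, starting fluorescence score within five deviations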;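 note: score derived from kinetic fluorescence span divided by baseline fluorescence per well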
# ANO1 activ – activators or potentiators of mouse TMEM16A chloride channel. Q8BHY3. HEK293 TMEM16A/YFP-H148Q/I152L, iodide quench fluorescence; active compounds read low. B-score at 10 µM. hit rate 0.3% among 340,000;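 active = fluorescence-ratio B-score plate-corrected deviation score at least 3 library SD below zero, with starting fluorescence score within 5 deviations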;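 note: channel opened by trigger with iodide after compound preincubation; score built on the fluorescence ratio of max minus min over baseline; more negative score means more quench and so TMEM16A activation or potentiation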
# CHT allo act – allosterically activates the human high affinity choline transporter | Q9GZV3 | CHT-expressing cells, membrane potential dye, choline EC20; active compounds read high; LV-AA mutant CHT in HEK293 cells | B-score at 10 µM | hit rate 0.49% among 310,000 | AID 488977;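 active = initial fluorescence not abnormally high and integrated response B-score, plate-corrected, over 3 SD above library mean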
# Kir21 inh – blocks the mouse Kir2.1 inward-rectifier potassium channel; P35561; HEK293-Kir2.1, FluxOR thallium flux fluorescence; active compounds read low; B-score at 10 µM; hit rate 0.85% among 310,000;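 active = fluorescence ratio B-score at or below minus 3 SD of library scores, with starting-brightness B-score within 2 SD, cut at about -4.2 in these data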;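 note: channel flux triggered by added potassium and thallium sulfate stimulus; B-score of peak minus minimum fluorescence over baseline after thallium stimulus; more negative B-score means stronger Kir2.1 block with less thallium influx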
# Target sequence (P35561 whole entry, looked up): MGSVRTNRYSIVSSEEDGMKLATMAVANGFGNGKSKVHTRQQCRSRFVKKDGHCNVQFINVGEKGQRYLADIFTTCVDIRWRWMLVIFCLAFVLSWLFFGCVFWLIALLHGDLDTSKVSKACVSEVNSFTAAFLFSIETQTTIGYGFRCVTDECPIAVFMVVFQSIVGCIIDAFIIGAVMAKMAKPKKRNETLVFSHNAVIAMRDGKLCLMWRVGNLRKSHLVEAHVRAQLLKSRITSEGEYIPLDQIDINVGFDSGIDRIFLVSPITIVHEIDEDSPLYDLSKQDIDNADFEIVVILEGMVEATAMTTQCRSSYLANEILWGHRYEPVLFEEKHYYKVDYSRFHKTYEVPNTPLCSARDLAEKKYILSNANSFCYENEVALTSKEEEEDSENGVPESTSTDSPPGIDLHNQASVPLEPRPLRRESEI
# CHT block conf – confirmation of human choline transporter CHT inhibitors; shares compounds with CHT block; CHT-expressing cells, choline membrane potential dye; LV-to-AA substituted CHT, HEK293 cells; CHT activity remaining % of control (active compounds read low), % at 10 µM; hit rate 70% among 2,400;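 active = choline transporter activity left, mean of duplicates at 10 µM, below buffer-only control mean minus 3 SD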;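 note: depolarization triggered by choline at its EC90 following an EC20 pre-addition; 0% = hemicholinium-3 full block and 100% = buffer-only control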
# HEK293 CHT ctr – counter-screen for CHT inhibitors: effect in parental HEK293 cells; membrane potential dye, choline response; active = decrease or increase beyond buffer ±3SD; hit rate 4% among 2,400; membrane potential ratio readout (active if shifted either direction beyond buffer ±3SD; no single direction) at 10 µM; shares compounds with CHT block;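 note: parental cells lack the transporter so any hit is non-specific; ratio is peak minus trough fluorescence over baseline after EC90 choline challenge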
# An asterisk follows results filed as active; i = inactive; x = not tested or not shown. Compounds with a hit are over-represented: about 3.7% of the library has one in this group of screens.
SMILES,CHT block,GPR7 antagonist,ANO1 block,ANO1 activ,CHT allo act,Kir21 inh,CHT block conf,HEK293 CHT ctr
CCOC(=O)C1CCCN(C/C(O)=C(\C#N)c2nc(-c3ccc(Cl)cc3)cs2)C1 (stereo not given),-5.66*,-8.6,i,i,i,-0.08,i,i
Cc1cc2[nH]c3ccccc3c2c(C)n1,-7.27*,-7.0,i,i,i,-1.57,33.7%*,i
CCCCn1c(N)c(N(CCOC)C(=O)CC(NC(=O)c2ccccc2Cl)c2ccccc2)c(=O)[nH]c1=O (stereo not given),x,x,x,i,x,x,x,x
Cc1ccc(-c2cccc(CN3CCN(C(C)C)C(CCO)C3)c2)o1 (stereo not given),-5.26*,-14.8,i,i,i,1.53,36.8%*,i
O=C(O)C1CCN(c2nc(-c3ccccc3)nc3c2oc2ccccc23)CC1,-5.98*,-7.2,i,i,i,0.02,63.2%*,i
Cc1cc(Br)ccc1NC(=O)CN(C)C(=O)c1cc([N+](=O)[O-])ccc1N1CCOCC1,i,x,i,i,i,-0.6,x,x
COc1cccc(CNC(=O)c2ccc(C)c(S(=O)(=O)N3CCCCC3)c2)c1,i,x,i,i,i,0.46,x,x
O=C(/C=C/c1ccncc1)c1ccc2c(c1)OCCO2,i,-4.4,i,i,i,-4.09,x,x
COc1cc(-c2noc(C)c2C#Cc2ccc(N)cc2)cc(OC)c1OC,i,14.7,i,i,i,0.46,x,x
CCN1CCCC1CNC(=O)c1ccc2c(c1)N(Cc1cccc(Cl)c1)C(=O)c1ccccc1S2(=O)=O (stereo not given),-11.7*,14.4,i,i,i,-2.23,27.5%*,i
C=CCSc1nnc2c(n1)OC(C)=Nc1ccc(Br)cc1-2,i,-13.8,i,i,i,0.47,x,x
Cc1ccc([N+](=O)[O-])c2cccnc12,i,-14.4,i,i,i,0.26,x,x
Cc1cc(C(=O)Nc2cccc(C)c2C)c2ccccc2n1,i,-12.7,i,i,i,-0.72,x,x
CC(C)NC(=O)N(C)C[C@H]1Oc2ccc(NC(=O)Nc3ccccc3)cc2C(=O)N([C@@H](C)CO)C[C@@H]1C,x,x,x,i,x,x,x,x
Fc1ccc(CSc2nc3ncccc3[nH]2)cc1,-6.04*,-7.9,i,i,i,1.39,i,i
CCN(CC)c1ccc(S(=O)(=O)N2CCOCC2)cc1NC(=O)CN1C(=O)NC2(CCCC2)C1=O,i,0.7,i,i,i,-0.03,x,x
Cn1cc(Br)c(NC(=O)/C=C/C(=O)O)n1,i,-20.1,i,i,i,1.6,x,x
O=C(NCCN1CCCC1)c1ccc2c(c1)N(Cc1cccc(Cl)c1)C(=O)c1ccccc1S2(=O)=O,-9.49*,13.2,i,i,i,-2.98,34.2%*,i
COc1ccc(C(=O)C[n+]2cccc(Br)c2)cc1,-19.3*,-15.7,i,i,i,-0.2,-0.1%*,i
COC(=O)c1ccc(NC(=O)CSc2nc(=O)n3cccc(C)c3n2)cc1,i,x,i,i,i,-0.05,x,x
Cc1ccc(OCCOC(=O)c2c(-c3ccccc3)noc2C)cc1,-4.96*,-17.6,i,i,i,-0.25,i,i
O=C1NC(=O)/C(=C\c2ccc(Br)o2)S1,-5.69*,-2.8,i,i,i,-2.19,i,i
O=C(C[n+]1cccc(Br)c1)c1ccc(-c2ccccc2)cc1,-15.1*,5.8,i,i,i,-0.83,-0.8%*,i
O=C(O)c1ccc(Cl)c(NCc2cccs2)c1,i,-14.4,i,i,i,-0.94,x,x
COc1cccc(/C=N/n2nnnc2N)c1O,i,-1.5,i,i,i,0.92,x,x
SMILES,CHT block,GPR7 antagonist,ANO1 block,ANO1 activ,CHT allo act,Kir21 inh,CHT block conf,HEK293 CHT ctr
CSC1=NS(=O)(=O)c2c(C)nn(C)c2S1,-8.03*,-15.1,i,i,i,-2.92,29.1%*,i
O=C(C1CCCN(c2ncnc3c2nc2n3CCCCC2)C1)N1CCN(c2cccc(Cl)c2)CC1 (stereo not given),-9.97*,-5.3,i,i,i,0.22,46.9%*,i
CCc1ccccc1NC(=O)c1ccc(CN2CCC(Cc3ccccc3)CC2)cc1,-9.57*,1.4,i,i,i,-2.04,48.3%*,i
Cc1n[nH]c(=O)c2c(NC(=O)CSc3nc4ccccc4c(=O)n3C(C)C)oc(C)c12,-10.2*,-0.5,i,i,i,0.24,47.7%*,i
Cc1cc(SCc2cc(=O)n3ccsc3n2)nc2ccccc12,-12.8*,-4.0,i,i,i,-1.21,-1.4%*,i
COc1ccc(CN2CCCC(N3CCN(c4cccc(Cl)c4)CC3)C2)cc1OC (stereo not given),i,14.7,i,i,i,-0.85,x,x
CCC(=O)c1ccc(OCC(=O)OCC(=O)N(CCC#N)c2ccc3c(c2)OCCO3)cc1,x,x,x,i,x,x,x,x
Cc1ccc(CNC(=O)C2CCCN2C(=O)Nc2ccc(F)cc2)cc1 (stereo not given),i,-9.8,i,i,i,-0.17,x,x
CCOc1cc(-c2noc(-c3cccnc3)n2)ccc1OC,i,-15.8,i,i,i,0.3,x,x
CCN1CCN(c2nc3ccccc3nc2C(C#N)C(=O)OC2CCCCC2)CC1 (stereo not given),x,-7.0,x,i,x,x,x,x
CCCCc1ccc(NC(=O)CSc2nc(=O)n(CCCN3CCOCC3)c3c2CCC3)cc1,-7.94*,x,i,i,i,-0.83,21.3%*,i
CC1(C)c2[nH]c3ccccc3c2C[C@H]2C(=O)N(Cc3ccccc3)C(=O)N21,i,x,i,i,i,0.61,x,x
CC(C)N(C)CCOC(=O)C1COc2ccccc2O1 (stereo not given),-5.99*,-20.4,i,i,i,0.5,7.5%*,i
CCOCCCNS(=O)(=O)c1ccc(NC(=O)c2ccc([N+](=O)[O-])cc2Cl)cc1,-10.3*,0.9,i,i,i,-0.33,-5.7%*,i
CCNc1cc2n(c(=O)n1)CCc1cc(OC)c(OC)cc1-2,i,-5.8,i,i,i,0.49,x,x
O=c1c2cc(NC(=S)NC3CCCCC3)ccc2nc2n1CCCCC2,-5.41*,-6.5,i,i,i,0.43,58.5%*,i
